Screens: PubChem BioAssay, National Center for Advancing Translational Sciences (NCATS)
Hits are enriched below; roughly 2.6% of the tested compounds scored in any of these assays.
Cruzain noTriton: qHTS Assay for Promiscuous and Specific Inhibitors of Cruzain (without detergent); Cruzipain (Trypanosoma cruzi), P25779; purified cruzain, Z-FR-AMC fluorescence, no detergent; Potency, µM, inactives show max response, negative = inhibition, usual class: inhibitors; 200,000 compounds, 2.3% hits;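 also: plate controls were enzyme without inhibitor for no effect and buffer without enzyme for full effect; nearly all actives have a fitted effect of over 40% in size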
Target sequence (P25779 123-467 limits assumed): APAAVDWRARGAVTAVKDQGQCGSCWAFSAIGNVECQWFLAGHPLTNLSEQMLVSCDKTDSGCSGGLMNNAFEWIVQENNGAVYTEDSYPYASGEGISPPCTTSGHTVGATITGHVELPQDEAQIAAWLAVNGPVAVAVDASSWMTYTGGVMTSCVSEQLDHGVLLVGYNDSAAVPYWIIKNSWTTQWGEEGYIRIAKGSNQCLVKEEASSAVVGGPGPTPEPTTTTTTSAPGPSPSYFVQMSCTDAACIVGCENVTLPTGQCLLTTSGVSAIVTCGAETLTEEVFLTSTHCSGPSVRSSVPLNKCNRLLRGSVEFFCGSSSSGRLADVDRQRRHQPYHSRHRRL
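Purified cruzain at 1.5 nM, pre-incubated 15 min with compound at room temperature in 100 mM sodium acetate pH 5.5, 5 mM DTT, 0.00005% Triton X-100. Reaction started with 2 uM Z-FR-AMC; AMC fluorescence increase over 60 s gives rate.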
Cruzain Triton: qHTS Assay for Promiscuous and Specific Inhibitors of Cruzain (with detergent) | Cruzipain (Trypanosoma cruzi), P25779 | purified cruzain, Z-FR-AMC fluorescence, 0.01% Triton | Potency, µM, for the others: max response, negative = inhibition, usual class: inhibitors | 200,000 compounds, 0.43% hits | AID 1478, 2009;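 also: plate controls were neutral wells for no effect and buffer without enzyme for full effect; nearly all actives have a fitted effect of over 40% in size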
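Enzyme 1.5 nM, Z-FR-AMC 2 uM, NaOAc 100 mM pH 5.5, DTT 5 mM, Triton X-100 0.01%; 15 min RT compound preincubation; kinetic ex360/em450, 60 s delta.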
* marks the source's active call; other numbers are inactive results. Calls follow the shape of the dose curve; as a rule, active = well fitted curve in the direction sought with a large enough effect; inconclusive = small, poorly fitted or top-dose-only effect, or another doubt; inactive = no such curve, though single readings can be large; an effect the other way counts as inactive or inconclusive. Potency is read from the fitted curve at half-maximal effect.

`O=C(Nc1nc(-c2ccncc2)cs1)c1ccc(S(=O)(=O)N2CCOCC2)cc1` gave Cruzain noTriton 5.0% and Cruzain Triton 1.5%.
For CN1CCN(c2nc3c(S(=O)(=O)c4ccc(Br)cc4)nnn3c3ccsc23)CC1 the results were Cruzain noTriton 2.7% and Cruzain Triton 0.8%.
`CCc1nc2sc3ccccc3c(=O)c2c(=O)n1Cc1ccco1` gave Cruzain noTriton -28.0% and Cruzain Triton -13.8%.
For N#Cc1ccsc1NC(=O)CSc1ncnc2ccccc12 the results were Cruzain noTriton 15.8µM* and Cruzain Triton -8.3%.
Screening N[C@H](Cc1cnc[nH]1)C(=O)O returned Cruzain noTriton 2.8% and Cruzain Triton 3.0%.
O=C(Nc1ccc2ccccc2c1)c1cn(-c2ccccc2)nc1-c1cccs1 was read as Cruzain noTriton 20µM* and Cruzain Triton -0.6%.
For O=C1c2[nH]nc(-c3ccc(F)cc3)c2C(c2ccccc2F)N1c1ccccc1 (stereo not drawn) the results were Cruzain noTriton inconclusive and Cruzain Triton -12.1%.
For COC(=O)c1ccccc1NC(=O)c1cc2sccc2n1C the results were Cruzain noTriton -18.6% and Cruzain Triton -4.5%.
CCOc1ccc(-c2nc(Cn3c(=O)cc(C)c4c(C)nn(-c5ccccc5)c43)c(C)o2)cc1 was read as Cruzain noTriton -8.6% and Cruzain Triton -1.4%.
For Cc1ccsc1/C=C(\C(=O)c1ccc(OC(C)C)cc1)c1nc2ccccc2o1 the results were Cruzain noTriton 31.6µM* and Cruzain Triton -4.5%.
Screening CCOC(=O)c1ccc(NC(=O)CSc2nccn2-c2ccc(OCC)cc2)cc1 returned Cruzain noTriton 17.4% and Cruzain Triton -2.7%.
Screening Cc1cc(C(F)(F)F)nn1CC(=O)Nc1cccnc1 returned Cruzain noTriton -5.6% and Cruzain Triton 0.9%.
CC(C)(C)C(=O)Nc1ccc(Oc2ccc3c(c2)C(=O)N(c2ccc(O)cc2)C3=O)cc1 was read as Cruzain noTriton -11.0% and Cruzain Triton 0.5%.
COc1ccccc1NC(=O)C1CCN(S(=O)(=O)c2ccc3c(c2)oc(=O)n3C)CC1 was read as Cruzain noTriton 0.5% and Cruzain Triton -2.3%.
Screening CCN(CC)CCCNC(=O)CCc1c(C)nc2c(c1C)c(=O)n(C)c(=O)n2C returned Cruzain noTriton -9.8% and Cruzain Triton -0.5%.
For CCOC(=O)C1=NN(c2ccccc2)C2(S1)SC(C(C)=O)=C(C)N2c1ccccc1 (stereo not drawn) the results were Cruzain noTriton 9.9% and Cruzain Triton -3.4%.
Screening Cc1cccc(-c2nnc3n2N=C(c2ccc(Br)cc2)CS3)c1 returned Cruzain noTriton -3.2% and Cruzain Triton 2.8%.
For COc1ccc(C(Cl)=C(c2ccc(OC)cc2)c2ccc(OC)cc2)cc1 the results were Cruzain noTriton 20µM* and Cruzain Triton -4.6%.
`COc1ccc2c(c1)c(=O)c(C(=O)c1ccccc1)cn2CC(=O)Nc1ccc2c(c1)OCO2` gave Cruzain noTriton -24.8% and Cruzain Triton -2.7%.
Screening CN(C)c1ccccc1 returned Cruzain noTriton -1.3% and Cruzain Triton 0.1%.
CCN(CC)C(=O)Cn1c(=O)n(Cc2ccc(C(=O)NCCc3ccc(OC)c(OC)c3)cc2)c(=O)c2ccccc21 was read as Cruzain noTriton -10.8% and Cruzain Triton -0.5%.
Screening COc1ccc(Nc2ccc3cc(S(=O)(=O)N4CCCC4)ccc3n2)cc1OC returned Cruzain noTriton -12.9% and Cruzain Triton -7.3%.
CCN(CC)c1ccc(C(=O)N2CCC(c3c[nH]c4ccccc34)(c3c[nH]c4ccccc34)CC2)cc1 was read as Cruzain noTriton 10µM* and Cruzain Triton -1.6%.
Screening COc1cccc(NC(=O)Cn2nc3c4ccccc4n(Cc4cccc(F)c4)cc-3c2=O)c1 returned Cruzain noTriton 0.5% and Cruzain Triton -2.0%.
`O=C(c1ccco1)[C@@H]1[C@@H]2C(=O)N(c3ccc(F)cc3)C(=O)[C@@H]2[C@H]2C=Cc3ccccc3N21` gave Cruzain noTriton 25.1µM* and Cruzain Triton -6.3%.
`S=C(NCCC(c1ccccc1)c1ccccc1)Nc1cccc(Cl)c1` gave Cruzain noTriton 15.8µM* and Cruzain Triton 1.7%.
`CC(C)c1ccccc1NC(=O)COc1ccc(C(=O)NCCc2ccccc2)cc1` gave Cruzain noTriton inconclusive and Cruzain Triton 0.0%.
Cc1ccc(NC(=O)c2ccc(OC(=O)COc3ccc(Cl)c(C)c3)cc2)cc1 was read as Cruzain noTriton 15.8µM* and Cruzain Triton 7.4%.
Screening COc1ccc(-c2nn(-c3ccccc3)cc2/C=N/n2cnnc2)cc1OC returned Cruzain noTriton inconclusive and Cruzain Triton -7.7%.
`CCOC(=O)c1c(NC(=O)COC(=O)Cn2cnc3ccccc32)sc(C)c1C` gave Cruzain noTriton -2.6% and Cruzain Triton 2.7%.
COc1cc2c(cc1NC(=O)Nc1cccc(C)c1)oc1ccccc12 was read as Cruzain noTriton inconclusive and Cruzain Triton 17.5%.
For Cc1ccccc1CNC(=O)c1ccc2c(c1)N(Cc1ccccc1)CCS2 the results were Cruzain noTriton -26.9% and Cruzain Triton -6.6%.
For O=C1/C(=C\c2ccco2)SC(=S)N1Cc1ccccc1 the results were Cruzain noTriton -16.5% and Cruzain Triton -29.1%.
For c1ccc2oc(C3=NNC(=NC4CC4)SC3)cc2c1 the results were Cruzain noTriton 15.8µM* and Cruzain Triton -11.1%.
`O=C(CNc1ccc2ccccc2c1)N/N=C/c1cc2ccccc2nc1Cl` gave Cruzain noTriton 25.1µM* and Cruzain Triton -14.4%.
For Cc1ccc(/C=C2\SC(N3CCN(C(c4ccccc4)c4ccccc4)CC3)=NC2=O)o1 the results were Cruzain noTriton 7.94µM* and Cruzain Triton -11.7%.
Screening CCCN1CCN(c2ncnc3sc(C(=O)Nc4cccc(Cl)c4C)c(C)c23)CC1 returned Cruzain noTriton 15.8µM* and Cruzain Triton 2.24µM*.
Screening COc1ccc(N2CCN(C(=O)c3ccncc3)CC2)cc1 returned Cruzain noTriton 2.1% and Cruzain Triton 5.5%.
For CCCCNC(=O)CSc1nc2ccccc2c(=O)n1Cc1ccc2c(c1)OCO2 the results were Cruzain noTriton 20µM* and Cruzain Triton 5.8%.
`CN(C)c1ccc(/C=N/NC(=O)c2ccc(CN3C(=O)c4cccc5cccc3c45)cc2)cc1` gave Cruzain noTriton 3.98µM* and Cruzain Triton -1.1%.
Screening Cc1nn(C)cc1C1C(C#N)=C(N)N(c2cccnc2)C2=C1C(=O)CCC2 (stereo not drawn) returned Cruzain noTriton -16.5% and Cruzain Triton -3.0%.
For O=C(c1cc2sccc2n1Cc1ccccc1)N1CCN(c2nc3ccccc3s2)CC1 the results were Cruzain noTriton 7.94µM* and Cruzain Triton -4.4%.
For O=C(Cc1ccc(NC(=O)N2CCSc3ncccc32)cc1)NCCc1ccccc1 the results were Cruzain noTriton -13.2% and Cruzain Triton -15.9%.
Screening CCN(CC)S(=O)(=O)c1ccc(NC(=O)NCc2noc3ccc(C)cc23)cc1 returned Cruzain noTriton -4.4% and Cruzain Triton 0.1%.
COc1ccc(CNC(=O)Cc2c(C)c3c(O)cc(C)cc3oc2=O)cc1 was read as Cruzain noTriton -4.0% and Cruzain Triton 0.0%.
For CCc1ccc(NC(=O)CSc2nc3nccnc3c(=O)n2CCc2c[nH]c3ccccc23)cc1 the results were Cruzain noTriton inconclusive and Cruzain Triton -4.9%.
O=C(CS(=O)(=O)c1cccc2nsnc12)NCc1ccc(Cl)cc1 was read as Cruzain noTriton -8.4% and Cruzain Triton 2.2%.
`OCC1O[C@H](O[C@H]2C(O)C(O)C(O)O[C@@H]2CO)C(O)C(O)C1O` (stereo partly drawn) gave Cruzain noTriton 0.0% and Cruzain Triton 6.5%.
